Measured values: PubChem BioAssay AID1845226 (National Center for Advancing Translational Sciences (NCATS), 2023)
Records with an inconclusive call do not appear. A number with no mark means an inactive call. The source made the active and inactive calls. Calls come from the whole dose curve; as a rule, active = well fitted inhibition curve with a large enough effect; inconclusive = small, poorly fitted or top-dose-only effect; inactive = no such curve, though single readings can be large or run the other way.

assay: Confirmatory fluorescence-based thiol-reactive (MSTI) qHTS assay for identification of artifact compounds; settings: MSTI thiol-reactivity probe, 1 h; series mostly up to 39.2 µM; activity change, negative = inhibition: at the top concentration
Outline: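 Compounds (qHTS) incubated 1 h at room temperature, light-protected, with 4 uM MSTI in 1X PBS pH 7.4, 2% DMSO. Fluorescence at 525/598 nm normalized to Acetyl-MSTI and MSTI, fitted to Hill equation.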
Potency is the fitted concentration of half-maximal effect.

Compound	activity change, negative = inhibition	Potency
O=C(NCCN1CCCCC1)c1ccc(Cn2c(SCc3ccc(F)cc3)nc3cccnc32)cc1	91.6%	–
CCCC(N[C@@H](C)C(=O)N1[C@H](C(=O)O)C[C@@H]2CCCC[C@@H]21)C(=O)OCC (stereo partly drawn)	-0.232%	–
Nc1ccc(F)cc1F	0.0404%	–
COc1ccc(NC(=O)c2ccco2)cc1NC(=O)c1ccccc1[N+](=O)[O-]	-13.1%	–
COc1cc2c(C(=O)N3CCN(c4ccc(F)cc4)CC3)cn(CC(C)C)c(=O)c2cc1OC	36.4%	–
Cc1ccc(S(=O)(=O)Nc2ccc(F)cc2C(=O)Nc2nc(-c3ccccc3)cs2)cc1	197%	–
CSc1ncc(C(=O)NCc2ccccc2)c(-c2ccccc2)n1	33.3%	–
COc1cccc(N2CCN(c3c4c(nc5nncn35)CCC4)CC2)c1	29.3%	–
CCOc1ccccc1NC(=O)CSc1nc2c(oc3ccccc32)c(=O)n1-c1ccc(F)cc1	96.4%	–
Cc1ccc(OCCn2c(CCNC(=O)OC(C)(C)C)nc3ccccc32)cc1	-2.7%	–
Cc1cc(N[S+](=O)([O-])c2ccc(NC(=O)Cc3ccc(Cl)nc3)cc2)no1	20.7%	–
CC1CCc2noc(NC(=O)c3ccc([N+](=O)[O-])cc3)c2C1 (stereo not drawn)	–	2.44 µM (active)
COc1ccc(NC(=O)C(C)n2nc(-c3cc(C)ccc3C)c3c(c2=O)CCCC3)cc1 (stereo not drawn)	35.4%	–
COc1ccc(-c2cc(C(F)(F)F)n3nc(-c4ccc(Cl)cc4)cc3n2)cc1OC	214%	–
CCOc1ccc(C(=O)N2CCC(c3nc(-c4ccc(S(=O)(=O)N5CCCC5)cc4)no3)CC2)cc1	15.2%	–
O=C(CNC(=O)C(c1ccccc1)c1ccccc1)OCC(=O)c1ccc2ccccc2c1	122%	–
O=C(NCc1ccccc1)C1(C(F)(F)F)C/C(=C\CCO)CCCO1 (stereo not drawn)	-3.94%	–

Compound	activity change, negative = inhibition	Potency
Cc1ccc(NC(=O)CCn2cccn2)cc1Cl	17.3%	–
COc1ccc(/C=C/c2cc(O)cc(O[C@H]3OC(CO)C(O)C(O)C3O)c2)cc1 (stereo partly drawn)	11.9%	–
Cc1ccc(NC(=O)CC2Nc3cccc4cccc(c34)NC2=O)cc1 (stereo not drawn)	–	1.54 µM (active)
Cc1ccc(NS(=O)(=O)c2cc3c(cc2N2CCC2)NC(=O)CC3)cc1C	102%	–
OCC1=C[C@@H](O)[C@@H]2C=CO[C@@H](OC3O[C@H](CO)[C@@H](O)[C@H](O)[C@H]3O)[C@H]12 (stereo partly drawn)	12.5%	–
O=C(/C=C/c1ccc(O)cc1)OC[C@H]1O[C@@H](Oc2c(-c3ccc(O)cc3)oc3cc(O)cc(O)c3c2=O)[C@H](O)[C@@H](O)[C@@H]1O	5.52%	–
CCOc1ccc(CNC(=O)c2ccc3nc(CC)c(CC)nc3c2)cc1OC	51.1%	–
Cc1cc(C)cc(-n2c(SCC(=O)N3CCCCCC3)nc3c([nH]c4ccccc43)c2=O)c1	352%	–
Clc1ccc(CNc2cc(-c3ccc4c(c3)OCO4)ncn2)cc1	124%	–
COC(=O)c1ccc(NC(=O)CC2C(=O)N(c3ccccc3)C(=O)N2Cc2cccs2)cc1 (stereo not drawn)	170%	–
O=C(O)CCc1c2ccc(=O)c(O)c-2oc2c(O)c(O)ccc12	–	1.09 µM (active)
CCCCCn1c(=O)[nH]c2cc(C(=O)Nc3ccc(F)cc3)ccc2c1=O	188%	–
COc1ccc(OCc2nnc(-c3ccccc3)o2)cc1	77.2%	–
COc1ccc(-c2coc3cc(O)ccc3c2=O)c(OC)c1O	1.63%	–
COC(=O)c1ccc(NC(=O)CC2C(=O)N(c3ccccc3)C(=O)N2Cc2ccco2)cc1 (stereo not drawn)	188%	–
Cn1cc(CN(C(=O)Nc2ccc(Cl)c(Cl)c2)C2CCCCC2)c2ccccc21	81.3%	–
